Screens from PubChem BioAssay.
Only some compounds are listed: those with a hit (about 8.7% of all), similar ones and a draw of the others.
Vaccinia Venus – qHTS for Stage-Specific Inhibitors of Vaccinia Orthopoxvirus: Venus Reporter Primary qHTS | Vaccinia virus Venus reporter expression, fluorescence | Potency, µM (highest dose often 36.5 µM), for inactives: top-dose activity change, negative = inhibition, actives largely listed as inhibitors | 330,000 compounds, 0.46% hits | AID 720580, 2013; calls by dose curve; tested in A549 cells; note: nearly all actives have a fitted effect of over 30% in size
Vaccinia mCherry – qHTS for Stage-Specific Inhibitors of Vaccinia Orthopoxvirus: mCherry Reporter Primary qHTS. Vaccinia virus mCherry reporter infection, fluorescence. Potency, µM (highest dose often 36.5 µM), for inactives: at the top dose activity change, negative = inhibition, most hits filed as inhibitors. 310,000 compounds, 0.63% hits. AID 720579, 2013; calls by dose curve; tested in A549 cells; note: nearly all actives have a fitted effect of over 35% in size
AMA1-RON2 inh – qHTS for Inhibitors of AMA1-RON; Towards Development of Antimalarial Drug Lead: Primary Screen; Plasmodium falciparum AMA1 (3D7) - RON2 peptide interaction; Potency, µM (top dose mostly 58.2 µM), without a hit: top-dose activity change, negative = inhibition, most hits filed as inhibitors; AID 720542, 2013; 360,000 compounds, 0.2% hits; AlphaScreen AMA1-biotinylated RON2 peptide binding;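 note: 0% = vehicle wells and -100% = peptide control; nearly all actives have a fitted effect of over 45% in size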
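AMA1 (3D7) with his tag at 25 nM final met compounds first, then biotinylated RON2 peptide at 25 nM; detection used donor plus acceptor beads, 10 µg/mL apiece, read by AlphaScreen after 30 min at room temperature.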
Pf growth 96h – Primary qHTS for delayed death inhibitors of the malarial parasite plastid, 96 hour incubation; P. falciparum luciferase reporter growth, 96 h; Potency, µM (top dose mostly 28.7 µM), for the others: at the top dose activity change, negative = inhibition, actives largely listed as inhibitors; 320,000 compounds, 6.9% hits; AID 504834, 2011
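P. falciparum expressing integrated firefly luciferase, in erythrocytes at 2% hematocrit, 0.05% parasitemia, incubated with compounds 96 h at 37 C, 5% CO2. Growth inhibition read as loss of luminescence; two-generation exposure targets delayed-death apicoplast inhibitors.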
Pf growth 48h – Primary qHTS for delayed death inhibitors of the malarial parasite plastid, 48 hour incubation. P. falciparum luciferase growth in erythrocytes, 48 h. Potency, µM (doses to about 28.7 µM), for inactives: top-dose activity change, negative = inhibition, hits mostly inhibitors. 310,000 compounds, 5.9% hits
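A one-generation exposure of luciferase-tagged malaria parasites in RPMI 1640/Albumax erythrocyte culture, 37 C and 5% CO2. Inhibition is inferred from decreased luminescence after adding detection reagent.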
* = called active by the depositor; i = inactive; ? = inconclusive; nt = not tested or not shown; [ ] = dose if it differs, or a comment. Unless noted, calls come from the whole dose curve; as a rule, active = well fitted curve in the direction sought with a large enough effect; inconclusive = small, poorly fitted or top-dose-only effect, or another doubt; inactive = no such curve, though single readings can be large; an effect the other way counts as inactive or inconclusive. Unless noted, % is set by controls: 0 for no effect and ±100 for the full control effect; potency is the fitted concentration of half-maximal effect.

SMILES | Vaccinia Venus | Vaccinia mCherry | AMA1-RON2 inh | Pf growth 96h | Pf growth 48h
C=C1CCC[C@]2(C)C[C@H]3OC(=O)C(CNC(C)CCCC(C)C)[C@H]3CC12 (stereo partly specified) | 7.1µM* | ? | 1% | ? | nt
Cc1cc(C)c2oc(=O)cc(CN3CCN(Cc4ccccc4)CC3)c2c1 | nt | nt | 14% | ? | 12µM*
CCOc1ccc(CCNc2ncnc3onc(-c4ccc(F)cc4)c23)cc1OCC | -8% | -15% | nt | nt | nt
CC(C)(C)c1ccc(-c2nc(SCC(=O)Nc3ccc(Cl)cc3)[nH]c(=O)c2C#N)cc1 | -3%[7.34 µM] | 4%[7.34 µM] | nt | nt | nt
CSc1nnc(-c2sc3cc(C(F)(F)F)cnc3c2-c2ccccc2)n1C | ? | nt | 24% | 6.6µM* | nt
CN(C)c1cc(F)c(C=O)cc1F | 3% | -18% | nt | nt | nt
Cc1cc(/C=C(\C#N)C(=O)Nc2ccccc2)c(C)n1-c1ccc2c(c1)OCO2 | ? | ? | -2% | ? | 12µM*
CCCn1c(NC(=O)C2CCN(S(=O)(=O)c3cccs3)CC2)nc2ccccc21 | ? | -26% | 96% | 71% | 10µM*
CCCc1nn2c(=O)cc(CSCC(=O)Nc3nnc(CC)s3)nc2s1 | nt | nt | 12% | 10µM* | -16%
CCn1cc2c(n1)-c1c(oc(C(=O)Nc3cccc(C(F)(F)F)c3)c1C)CC2 | -5% | -10% | nt | nt | nt
CN(C)c1ccc(CNC(=O)C2CCCN(S(=O)(=O)c3ccc4c(c3)oc(=O)n4C)C2)cc1 (stereo unspecified) | 0% | 3% | nt | nt | nt
CCOC(=O)c1cc(S(=O)(=O)N2CCN(c3ccc(F)cc3)CC2)[nH]n1 | -9% | 0% | nt | nt | nt
COC(=O)c1c(C)n(-c2ccc(OC)cc2)c2ccc(O)cc12 | ? | nt | -3% | 20% | 12µM*
Cc1sc2nc(C3CCCCC3)nc(SCC(=O)N3CC(=O)Nc4ccccc43)c2c1C | -9% | -12% | -1% | 4.7µM* | ?
Nc1ccc2c(c1)OCCOCCOCCOCCOCCO2 | nt | nt | 29% | 5.9µM* | 188%
Cc1ccc(N(CC(=O)NC(C)(C)C)C(=O)CNC(=O)c2cccs2)cc1 | 2% | -4% | -6% | 6% | 7.4µM*
COc1cccc(NC(=O)CN2CCCN(S(=O)(=O)c3ccc(Br)cc3)CC2)c1 | -9% | -17% | nt | nt | nt
CC1=C[C@@H](O)CC(C)(C)[C@@H]1/C=C/C(C)=C/C=C/C(C)=C/C=C/C=C(C)/C=C/C=C(C)/C=C/C1=C(C)C[C@H](O)CC1(C)C | nt | nt | nt | 4.3µM* | ?
O=C(Nc1ccc2nccnc2c1)Nc1ccccc1Cl | -12% | i | -12% | ? | 8.3µM*
CCOC(=O)N1CCN(C(=O)C(C)N(c2ccc(Oc3ccccc3)cc2)S(C)(=O)=O)CC1 (stereo unspecified) | -11% | nt | -5% | ? | 12µM*
Cc1ccc(N2C(=O)[C@@H]3[C@H](C2=O)C2CCCN2[C@@H]3C(=O)c2ccccc2)cc1 (stereo partly specified) | -1% | -10% | 18% | ? | 12µM*
CCN1C(=O)c2cccc3c(S(=O)(=O)N4CCCC4C(=O)O)ccc1c23 (stereo unspecified) | -4% | i | 6% | 16% | 26%
Cc1ncc2c(c1CNC(=O)CN1CCCCC1)CCN(C(=O)c1ccc(F)cc1Cl)C2 | -7% | -8% | nt | nt | nt
Cc1ccc2cc(C(c3nnnn3C3CCCC3)N(Cc3cccnc3)Cc3ccco3)c(=O)[nH]c2c1 (stereo unspecified) | -12% | i | -4% | -22% | 13µM*
Cc1cccc(N2CCN(S(=O)(=O)c3ccc4oc(=O)c5ncn(C)c5c4c3)CC2)c1C | -18% | -15% | nt | nt | nt
SMILES | Vaccinia Venus | Vaccinia mCherry | AMA1-RON2 inh | Pf growth 96h | Pf growth 48h
COc1cc(OC)c2nc(-c3cc4c(c(OC)c3)OCCN(C(=O)C(C)c3n[nH]c(=O)c5ccccc35)C4)cc(C)c2c1 (stereo unspecified) | -12% | i | nt | nt | nt
CCOC(=O)c1c(C)[nH]c(C)c1S(=O)(=O)N(C)CC(=O)Nc1ccc(C)c(F)c1 | -7% | -19% | nt | nt | nt
COCCn1c(=S)[nH]c2cc(C(=O)N3CCN(C4CCCCC4)CC3)ccc2c1=O | -21% | ? | 21% | nt | nt
COc1ccc(C(=O)NCCn2cc(SCc3cccc(F)c3)c3ccccc32)cc1OC | -26% | -29% | nt | nt | nt
Cc1ccc(-c2nnc3ccc(SCC(=O)N4CCCc5ccccc54)nn23)cc1 | -20% | i | 3%[2.32 µM] | 10µM* | ?
CC(C)(C)OC(=O)[C@H](Cc1ccccc1)NC(=O)c1nc[nH]c1C(=O)N1CCN(C(=O)OC(C)(C)C)CC1 | 7% | ? | 72% | 9.3µM* | ?
Cc1cccc(NC(=O)c2ccc3[nH]c(C)cc(=O)c3c2)c1 | -2% | -9% | nt | nt | nt
CC(C)c1cc(Nc2cccc(O)c2)cc(C(C)C)c1O | nt | nt | nt | 12µM* | ?
Cc1ccc(-n2nc3c(N4CCC(C(=O)NC5CCCCC5)CC4)nnc(C)c3c2C)cc1 | -21% | -26% | nt | nt | nt
CCn1c(COc2ccc(OC)cc2)nc2ccccc21 | nt | nt | -20% | 4.7µM* | 57%
Fc1ccc(-c2csc3[n+]2CCS3)cc1 | nt | nt | 1% | 4.1µM* | 10µM*
CCOC(=O)C(CC)Sc1nnc(COc2ccc(C)cc2)n1-c1ccccc1 (stereo unspecified) | -6% | -6% | 25% | ? | 13µM*
Cc1ccc(-n2ncc(C(=O)NCCN3CCCC3)c2C2CCN(C(=O)OC(C)(C)C)CC2)cc1C | -8% | -22% | nt | nt | nt
CN1CCN(c2ccnc(N(C)CCCCCCN)n2)CC1 | -15% | -12% | nt | nt | nt
CCOC(=O)c1[nH]c2ccccc2c1NC(=O)c1ccc(C)c(C)c1 | -5% | -11% | nt | nt | nt
C=C(C)COc1ccc(-c2nc(N)ncc2-c2ccc(Br)cc2)c(O)c1 | nt | nt | -1% | ? | 8.3µM*
Cc1ccc(Cl)cc1-n1c(=O)cc(N2CCN(c3ccc(F)cc3)CC2)[nH]c1=O | -8% | -4% | nt | nt | nt
COCCN(CC(=O)Nc1ccccc1C(F)(F)F)C(=O)/C=C/c1cc(Cl)c2c(c1)OCO2 | nt | nt | -1% | ? | ?
O=C(Nc1ccccc1)Nc1nnc(SCc2ccc(Cl)cc2)s1 | nt | nt | -5% | ? | 5%
